Measurements from the supplement of paper PMC3616981.

Compound: CC(C)c1cccc(C(C)C)c1N1C(=O)c2ccc(O)cc2C1=O
Assay: reporter fold induction vs vehicle; higher = higher reporter activity
Method: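 Attagene multiplexed transcription-factor reporter assay (48 cis response elements and 25 trans nuclear-receptor constructs) treated with 5HPP-33 at 8 concentrations (0.091–200 µM). The response is fold induction of reporter activity relative to vehicle control. Cell line and time not stated in the paper; tested in ToxCast Phase II for this study.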

NFI_CIS gave a reporter fold induction (0.091 µM) of 1.01, a reporter fold induction (0.274 µM) of 0.966 and a reporter fold induction (0.823 µM) of 1.05. The reporter fold induction (2.469 µM) was 0.998, the reporter fold induction (7.407 µM) was 1.02 and the reporter fold induction (22.22 µM) was 0.921. The reporter fold induction (66.67 µM) was 1.41 and the reporter fold induction (200 µM) was 1.66.
ERE_CIS showed a reporter fold induction (0.091 µM) of 1.55, a reporter fold induction (0.274 µM) of 2.27 and a reporter fold induction (0.823 µM) of 1.01. The reporter fold induction (2.469 µM) was 0.967, the reporter fold induction (7.407 µM) was 4.09 and the reporter fold induction (22.22 µM) was 3.27. For the same target, the reporter fold induction (66.67 µM) was 4.08 and the reporter fold induction (200 µM) was 0.978.
Work on FoxA2_CIS yielded a reporter fold induction (0.091 µM) of 1.02, a reporter fold induction (0.274 µM) of 0.959 and a reporter fold induction (0.823 µM) of 1.04. The reporter fold induction (2.469 µM) was 0.939, the reporter fold induction (7.407 µM) was 1.05 and the reporter fold induction (22.22 µM) was 0.978. It also gave a reporter fold induction (66.67 µM) of 1.28 and a reporter fold induction (200 µM) of 1.32.
In the case of FXR_TRANS, the reporter fold induction (0.091 µM) is reported as 1.17, the reporter fold induction (0.274 µM) is reported as 1.15 and the reporter fold induction (0.823 µM) is reported as 1.19. The reporter fold induction (2.469 µM) was 1.17, the reporter fold induction (7.407 µM) was 1.09 and the reporter fold induction (22.22 µM) was 1.46. The reporter fold induction (66.67 µM) was 1.82 and the reporter fold induction (200 µM) was 1.92.
Sp1_CIS was tested, and the reporter fold induction (0.091 µM) was 1.04, the reporter fold induction (0.274 µM) was 1.04 and the reporter fold induction (0.823 µM) was 1.02. It also gave a reporter fold induction (2.469 µM) of 0.989, a reporter fold induction (7.407 µM) of 1.11 and a reporter fold induction (22.22 µM) of 1.08. The reporter fold induction (66.67 µM) was 1.39 and the reporter fold induction (200 µM) was 2.02.
